From paper PMC6602471

What follows are sequences tested against RUNX1 (Homo sapiens, UniProt Q01196 1-453) (assay: custom PBM; custom protein-binding microarray; buffer, salt, pH and temperature not stated; high values mean tight binding). Conditions: dsDNA, one strand shown.
RUNX1, sequence (Q01196 whole entry): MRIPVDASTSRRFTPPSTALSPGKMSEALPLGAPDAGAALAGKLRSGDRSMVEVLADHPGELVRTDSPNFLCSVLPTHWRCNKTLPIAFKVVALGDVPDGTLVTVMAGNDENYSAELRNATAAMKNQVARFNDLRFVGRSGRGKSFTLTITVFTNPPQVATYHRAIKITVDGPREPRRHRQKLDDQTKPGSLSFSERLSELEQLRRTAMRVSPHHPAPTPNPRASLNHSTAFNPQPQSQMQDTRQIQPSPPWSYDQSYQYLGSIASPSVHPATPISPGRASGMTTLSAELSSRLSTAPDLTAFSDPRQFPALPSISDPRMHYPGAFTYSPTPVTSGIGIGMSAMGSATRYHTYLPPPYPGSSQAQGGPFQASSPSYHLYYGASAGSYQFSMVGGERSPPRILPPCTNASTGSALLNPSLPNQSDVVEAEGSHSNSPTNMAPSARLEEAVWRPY

Sequence | binding signal
CGCGCATTCTGTGGTTGCGCACATACGCACACATACACATACACACATACACATACGCAC | 11.4 log fluorescence intensity
GCATACGGCCGACGTCAGCCACATACGCACACATACACATACACACATACACATACGCAC | 11 log fluorescence intensity
CGCGCACTCAGTGGTTGCGCACATACGCACACATACACATACACACATACACATACGCAC | 11 log fluorescence intensity
CGCGCACTCTGTGTTTGCGCACATACGCACACATACACATACACACATACACATACGCAC | 11 log fluorescence intensity
GCGCACATTTCCCCTAAATCATACACGCACACATACACATACACACATACACATACGCAC | 10.9 log fluorescence intensity
CGCGCACCCTGTGGTTGCGCACATACGCACACATACACATACACACATACACATACGCAC | 11.4 log fluorescence intensity
CGCGCACTCTGTGGTGGCGCACATACGCACACATACACATACACACATACACATACGCAC | 11.1 log fluorescence intensity
CGCGCACTCTGTGGTTCCGCACATACGCACACATACACATACACACATACACATACGCAC | 11.4 log fluorescence intensity
GCATACTGCTGACGTCAGCCACATACGCACACATACACATACACACATACACATACGCAC | 10.9 log fluorescence intensity
GCGCACATTTCTCGTAAATCATACACGCACACATACACATACACACATACACATACGCAC | 10.9 log fluorescence intensity
GCGCACATTTCCCTTAAATCATACACGCACACATACACATACACACATACACATACGCAC | 11 log fluorescence intensity
GCGCACATTTCCCGTAAATTATACACGCACACATACACATACACACATACACATACGCAC | 10.9 log fluorescence intensity
CGCGCACTCTGTGGTAGCGCACATACGCACACATACACATACACACATACACATACGCAC | 11 log fluorescence intensity
GCATACGGCTGACGTCAGCTACATACGCACACATACACATACACACATACACATACGCAC | 10.9 log fluorescence intensity
